An excerpt weighted towards active compounds, which were near 12% of everything screened.
Sfp PPTase inh: Sfp phosphopantetheinyl transferase inhibition. Q9F4F7. Biochemical Sfp PPTase activity, qHTS. Potency, µM, inactives show largest response in the series, negative = inhibition, most hits filed as inhibitors. 310,000 compounds, 3.5% hits. AID 1490;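 note: the enzyme is Sfp with the accession as filed and its product quenches rhodamine fluorescence; 0% = enzyme reaction without inhibitor and -100% = no enzyme wells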
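Sfp 15 nM + cpd, 15 min RT; start w/ rhodamine-CoA 5 uM, BHQ-2-YbbR 12.5 uM (final); 50 mM Hepes pH 7.6, 10 mM MgCl2, 0.01% NP-40, 0.01% BSA; read 525/598 nm at 0 and 30 min.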
G9a block: inhibitors of human histone lysine methyltransferase G9a | Q96KQ7 | G9a H3K9 monomethylation, AlphaScreen, 2 h | Potency, µM (series often up to 102 µM), for the others: top-dose activity, negative = inhibition, most hits filed as inhibitors | 350,000 compounds, 8.8% hits | AID 504332; note: % is set by controls: 0 for no effect and ±100 for the full control effect; nearly all actives have a fitted effect of over 75% in size
Target sequence (Q96KQ7 913-1193 limits assumed): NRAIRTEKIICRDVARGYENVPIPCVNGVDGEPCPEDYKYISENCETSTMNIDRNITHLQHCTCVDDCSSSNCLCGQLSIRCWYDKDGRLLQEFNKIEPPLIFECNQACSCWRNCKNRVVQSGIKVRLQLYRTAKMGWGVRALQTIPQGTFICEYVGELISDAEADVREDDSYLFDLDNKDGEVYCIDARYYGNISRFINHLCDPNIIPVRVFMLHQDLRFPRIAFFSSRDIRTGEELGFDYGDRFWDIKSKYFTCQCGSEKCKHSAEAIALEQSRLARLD
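Compounds were preincubated with 20 nM G9a for 15 min, after which biotinylated H3K9 peptide (500 nM) and SAM (20 uM) started a 2 h room-temperature reaction. Monomethylated product was quantified by antibody-based AlphaScreen chemiluminescence.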
L3MBTL1 block: blocks human L3MBTL1. AlphaScreen L3MBTL1–H3K9me1 peptide binding. Potency, µM (series often up to 57.1 µM), for inactives: at the top dose activity, negative = inhibition, actives largely listed as inhibitors. 230,000 compounds, 0.66% hits; note: % is set by controls: 0 for no effect and ±100 for the full control effect; nearly all actives have a fitted effect of over 60% in size
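L3MBTL1 (50 nM) pre-complexed 30 min with biotinylated H3(1-15)K9me1 peptide (75 nM), then compounds added for 30 min at room temperature; AlphaScreen streptavidin donor/nickel chelate acceptor beads (10 ug/mL final) read after 30 min dark incubation.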
BAZ2B block: BAZ2B (human) inhibition; Q9UIF8; AlphaScreen BAZ2B-H3K14Ac peptide displacement; Potency, µM (titrated, usually from 114 µM), without a hit: at the highest dose activity change, negative = inhibition, most hits filed as inhibitors; 360,000 compounds, 4.4% hits; AID 504333; note: % is set by controls: 0 for no effect and ±100 for the full control effect; nearly all actives have a fitted effect of over 60% in size
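AlphaScreen displacement of biotin-H3(5-23)K14Ac peptide (50 nM final) from BAZ2B (50 nM final) in PBS pH 7.4, 0.01% Tween-20; complex preformed 30 min RT, then compounds (top 110 uM) 30 min RT, beads 20 min dark.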
JMJD2A Tudor inh: JMJD2A Tudor domain (human) inhibition; Potency, µM (highest dose often 114 µM), for inactives: at the top dose activity change, negative = inhibition, actives largely listed as inhibitors; AID 504339; O75164; 390,000 compounds, 4.4% hits; AlphaScreen JMJD2A-Tudor / H3K4me3 peptide binding; note: % is set by controls: 0 for no effect and ±100 for the full control effect; nearly all actives have a fitted effect of over 50% in size
HP1b chromo inh: HP1-beta chromodomain-methylated histone interaction inhibition; AlphaScreen HP1-beta / biotin-H3K9me3 peptide binding; 390,000 compounds, 0.56% hits; Potency, µM (series often up to 114 µM), inactives show at the highest dose activity change, negative = inhibition, usual class: inhibitors; AID 540317; P83916; note: nearly all actives have a fitted effect of over 70% in size
Target sequence (P83916 whole entry, looked up): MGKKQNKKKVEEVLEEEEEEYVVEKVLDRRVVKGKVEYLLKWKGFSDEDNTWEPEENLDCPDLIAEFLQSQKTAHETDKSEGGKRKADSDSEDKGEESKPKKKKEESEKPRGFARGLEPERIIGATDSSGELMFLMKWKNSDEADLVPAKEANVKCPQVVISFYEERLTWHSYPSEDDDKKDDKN
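Compound inhibition of the preformed complex between 50 nM HP1-beta and 50 nM biotinylated H3K9me3 peptide was read by AlphaScreen. Buffer was PBS pH 7.4 with 0.01% Tween-20. Incubations ran 30 min at room temperature, with 10 ug/mL donor/acceptor beads.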
An asterisk follows results filed as active; [ ] = dose if it differs, or a comment. Calls come from the whole dose curve; as a rule, active = well fitted curve in the direction sought with a large enough effect; inconclusive = small, poorly fitted or top-dose-only effect, or another doubt; inactive = no such curve, though single readings can be large; an effect the other way counts as inactive or inconclusive. Potency is the fitted concentration of half-maximal effect.

How did CCOC(=O)c1ccc(/C=C2/C=C(c3ccccc3)N(c3ccc(Cl)c(C(=O)O)c3)C2=O)cc1 do in these assays?
Sfp PPTase inh: inconclusive; G9a block: 11µM*; L3MBTL1 block: -10%; BAZ2B block: 50µM*; JMJD2A Tudor inh: inconclusive; HP1b chromo inh: -21%

Results for O=C(Cn1cc(C(F)(F)F)ccc1=O)OCC(=O)c1ccc[nH]1 ?
L3MBTL1 block: -3%; JMJD2A Tudor inh: -18%; HP1b chromo inh: 28%

Results for O=C1c2c(O)cc(O)cc2O[C@H](c2ccc(O)cc2)[C@H]1O ?
JMJD2A Tudor inh: -10%; HP1b chromo inh: 39%

Results for COc1cc(NC(=O)N(Cc2ccco2)C2CCN(C(C)=O)CC2)cc(OC)c1OC ?
G9a block: 10%[59 µM]; BAZ2B block: inconclusive; JMJD2A Tudor inh: 2%; HP1b chromo inh: 29%

Results for Cc1nc2ccccc2c(=O)n1C1CCCCCC1 ?
Sfp PPTase inh: 12%; G9a block: -2%[59 µM]; L3MBTL1 block: 1%; BAZ2B block: 9%; JMJD2A Tudor inh: -5%[11.4 µM]; HP1b chromo inh: 73%

What do the screens show for `COc1ccc2c(c1)sc1nc(=O)ccn12`?
Sfp PPTase inh: 18%; G9a block: 4%[0.501 µM]; L3MBTL1 block: 3%[2.29 µM]; BAZ2B block: -6%; JMJD2A Tudor inh: -16%; HP1b chromo inh: 25%

Results for O=C(CCCN=C1NS(=O)(=O)c2ccccc21)OCc1ccccc1 ?
G9a block: 45µM*; L3MBTL1 block: -1%; BAZ2B block: 2%; JMJD2A Tudor inh: -2%; HP1b chromo inh: 25%

How did CCCC[C@H](NC(=O)[C@H](CC(C)C)NC(=O)[C@@H](Cc1c[nH]c2ccccc12)NC(=O)[C@H](Cc1ccccc1)NC(=O)[C@@H](Cc1c[nH]c2ccccc12)NC(=O)[C@H](CC(N)=O)NC(=O)[C@@H](Cc1c(Cl)cccc1Cl)NC(=O)[C@@H]1CCCN1C(=O)[C@H](Cc1ccccn1)NC(=O)[C@@H]1CCCN1C(=O)[C@H](N)CCCCNC(=O)c1cccnc1)C(N)=O do in these assays?
Sfp PPTase inh: -13%

How did c1ccc2c(c1)Nc1cc3ccccc3cc1S2 do in these assays?
Sfp PPTase inh: 6%; G9a block: 40µM*; L3MBTL1 block: -14%; BAZ2B block: -30%; JMJD2A Tudor inh: -28%; HP1b chromo inh: 2%

How did CCOC(=O)C(=CNNc1ccccc1)C(=O)OCC do in these assays?
Sfp PPTase inh: inconclusive; G9a block: 2µM*; L3MBTL1 block: 0%; BAZ2B block: inconclusive; JMJD2A Tudor inh: 79µM*; HP1b chromo inh: -35%

What do the screens show for `O=C(NNS(=O)(=O)c1ccc(F)cc1)c1ccccc1F`?
Sfp PPTase inh: 10%; G9a block: 26%; L3MBTL1 block: 0%; BAZ2B block: -4%; JMJD2A Tudor inh: -13%; HP1b chromo inh: 29%

Results for CCN(CC)CCCNC(=O)c1c(C)oc2ncnc(N3CCOCC3)c12 ?
G9a block: 4%[59 µM]; BAZ2B block: 10%[57.1 µM]; JMJD2A Tudor inh: 10%; HP1b chromo inh: 23%

Results for COc1cc(C2NCC(c3ccc(Cl)cc3Cl)c3c2[nH]c2ccccc32)cc(OC)c1OC (centres undefined) ?
Sfp PPTase inh: inconclusive; G9a block: -18%[59 µM]; L3MBTL1 block: -19%; BAZ2B block: 35µM*; JMJD2A Tudor inh: 45µM*; HP1b chromo inh: inconclusive

How did Cc1ccc(CN(C)c2nc(-c3cccnc3)nc3ccccc23)o1 do in these assays?
Sfp PPTase inh: 0%; G9a block: 40µM*; BAZ2B block: -22%; JMJD2A Tudor inh: -32%; HP1b chromo inh: 24%

How did Cc1c(Cl)cccc1NC(=O)CSc1cc(-c2ccccc2)ncn1 do in these assays?
G9a block: 3%[59 µM]; BAZ2B block: -5%; JMJD2A Tudor inh: -10%; HP1b chromo inh: 34%

What do the screens show for `O=C(NCc1ccc(OC(F)(F)F)cc1)C12CN(Cc3ccccc3)CC1C(c1cccc([N+](=O)[O-])c1)=NO2` (centres undefined)?
Sfp PPTase inh: -15%; G9a block: inconclusive; L3MBTL1 block: -12%; BAZ2B block: -12%; JMJD2A Tudor inh: -33%; HP1b chromo inh: -2%

What do the screens show for `COC(=O)c1ccccc1NC1CC(=O)N(c2c(C)cccc2C)C1=O` (centres undefined)?
Sfp PPTase inh: 28µM*; G9a block: inconclusive; BAZ2B block: 33%; JMJD2A Tudor inh: -9%; HP1b chromo inh: 16%

Screening data: PubChem, National Center for Advancing Translational Sciences (NCATS)
